Experimental data taken from PubChem BioAssay (EPA / NIEHS).
Inconclusive results are not listed. Some structures have more than one record in an assay (separate samples or runs), and their calls can disagree. Activity calls are given as the source filed them. Rule for the calls, unless noted: active = hit-call score of the fitted dose curve at least 0.9, where 1 is the maximum; inconclusive = response in the unintended direction; inactive = score below 0.9.

Legend:
[1] = target: Cellular tumor antigen p53 (Homo sapiens) (UniProt P04637); experiment: TOX21_p53_BLA_p3_ratio: Tox21 HCT-116 p53 Agonism Beta-lactamase Assay, Ratio, Phase 3 (AID 2283596)
Summary of the method: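 HCT116 p53-bla cells (4000/well) given compound in DMSO (217-fold dilution) after 5 h, incubated 16 h at 37C. CCF4-AM substrate 2 h at room temperature; 460/530 nm emission ratio, gain fitted against DMSO.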

[2] = TOX21_p53_BLA_p4_viability: Viability Assessment in the Tox21 HCT-116 p53 Agonism Beta-lactamase Assay, Phase 4 (AID 2283597);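 note: hits lower the luminescence signal meaning cytotoxicity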
Summary of the method: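 HCT-116 p53-bla cells, 4000/well, dosed after 5 h attachment and incubated 16 h at 37 °C, 5% CO2. Viability from CellTiter-Glo ATP luminescence after 30 min at room temperature, taken after the beta-lactamase read; loss of signal indicates cytotoxicity.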

[3] = target: Cellular tumor antigen p53 (Homo sapiens) (UniProt P04637); experiment: TOX21_p53_BLA_p5_ratio: Tox21 HCT-116 p53 Agonism Beta-lactamase Assay, Ratio, Phase 5 (AID 2283599)
Summary of the method: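 HCT-116 cells carrying a p53-inducible beta-lactamase reporter were seeded at 4000 cells/well and dosed after 5 h with compound in DMSO (217-fold dilution). After 16 h at 37C, CCF4-AM substrate was added for 2 h, and the 460/530 nm emission ratio was scored as gain-of-signal versus DMSO.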

[4] = TOX21_p53_BLA_p5_viability: Viability Assessment in the Tox21 HCT-116 p53 Agonism Beta-lactamase Assay, Phase 5 (AID 2283600)
Summary of the method: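 HCT-116 p53 beta-lactamase reporter cells, 4000/well, were exposed to compound (pin transfer, 217-fold dilution) for 16 hours at 37C. Cellular ATP was read by CellTiter-Glo luminescence after 30 min at room temperature.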

[5] = target: Cellular tumor antigen p53 (Homo sapiens) (UniProt P04637); experiment: TOX21_p53_BLA_p4_ratio: Tox21 HCT-116 p53 Agonism Beta-lactamase Assay, Ratio, Phase 4 (AID 2283601)
Summary of the method: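 HCT116 cells carrying an inducible beta-lactamase reporter were plated at 4000 cells/well, rested 5 h, then exposed to compounds in DMSO (217-fold dilution) for 16 h at 37C. CCF4-AM substrate was loaded 2 h at room temperature; 460/530 nm emission ratio scored gain-of-signal versus DMSO.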

[6] = Tanguay_ZF_120hpf_YSE_legacy: (Legacy) Oregon State University Tanguay Lab 120 Hour Post-fertilization zebrafish Assay for Yolk Sac Edema (AID 2283634);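 for AC50: actives raise the incidence of yolk sac edema above the DMSO baseline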
Summary of the method: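 Dechorionated Tropical 5D wild-type zebrafish embryos were exposed statically, one per well, from 6 to 120 hpf at 28C in 0.64% DMSO. Yolk sac edema was scored present/absent by brightfield at 120 hpf, and dead embryos were excluded.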

[7] = Tanguay_ZF_120hpf_AXIS_legacy: (Legacy) Oregon State University Tanguay Lab 120 Hour Post-fertilization zebrafish Assay for Body Axis Malformation (AID 2283635);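 for AC50: potency for an increased fraction of larvae scored with body axis malformation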
Summary of the method: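 Dechorionated wild-type Tropical 5D zebrafish embryos, one per well, statically exposed from 6 hpf to 120 hpf at 28C in 0.64% DMSO final. Body axis malformation scored present/absent by brightfield microscopy at 120 hpf; dead embryos excluded.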

[8] = Tanguay_ZF_120hpf_EYE_legacy: (Legacy) Oregon State University Tanguay Lab 120 Hour Post-fertilization zebrafish Assay for Eye Malformation (AID 2283636);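 note: binary presence or absence of eye malformation scored by brightfield in 120 hpf larvae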
Summary of the method: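 Dechorionated wild-type Tropical 5D zebrafish embryos were exposed statically from 6 hpf, one per well, to 120 hpf at 28C in sealed, foil-covered plates with 0.64% DMSO. Eye malformation was scored present/absent by brightfield microscopy against DMSO controls.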

[9] = Tanguay_ZF_120hpf_SNOU_legacy: (Legacy) Oregon State University Tanguay Lab 120 Hour Post-fertilization zebrafish Assay for Snout Malformation (AID 2283637)
Summary of the method: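 Tropical 5D wild-type zebrafish embryos, dechorionated with pronase at 4 hpf, were exposed singly from 6 hpf to 120 hpf statically at 28C in 0.64% DMSO. Snout malformation was scored present/absent by brightfield microscopy, fitted against DMSO.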

[10] = Tanguay_ZF_120hpf_JAW_legacy: (Legacy) Oregon State University Tanguay Lab 120 Hour Post-fertilization zebrafish Assay for Jaw Malformation (AID 2283638)
Summary of the method: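 Dechorionated Tropical 5D wild-type zebrafish embryos, one per well, exposed statically from 6 hpf to 120 hpf at 28C in 0.64% DMSO. Jaw malformation was scored by brightfield microscopy as present or absent. It was not scored in dead embryos.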

[11] = Tanguay_ZF_120hpf_OTIC_legacy: (Legacy) Oregon State University Tanguay Lab 120 Hour Post-fertilization zebrafish Assay for Otic Vesicle Malformation (AID 2283639)
Summary of the method: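 Otic vesicle malformation is read as a yes/no morphology call at 120 hpf. Exposure is static at 28C with 0.64% (vol/vol) DMSO; embryos that die are excluded from non-mortality endpoints.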

[12] = Tanguay_ZF_120hpf_PE_legacy: (Legacy) Oregon State University Tanguay Lab 120 Hour Post-fertilization zebrafish Assay for Pericardial Edema (AID 2283640);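 for AC50: potency for increased incidence of pericardial edema versus DMSO baseline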
Summary of the method: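 Tropical 5D wild-type zebrafish embryos were statically exposed until 120 hpf at 28C, with 0.64% DMSO final. Pericardial edema was scored by brightfield as present or absent; endpoints were not scored in dead embryos.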

[13] = Tanguay_ZF_120hpf_BRAI_legacy: (Legacy) Oregon State University Tanguay Lab 120 Hour Post-fertilization zebrafish Assay for Brain Malformation (AID 2283641)
Summary of the method: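 Tropical 5D wild-type zebrafish embryos exposed statically until 120 hpf at 28C, 0.64% DMSO final, sealed and dark. Brain malformation scored present/absent by brightfield at 120 hpf; dead embryos excluded. Trimethyltin chloride 5uM positive control.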

[14] = Tanguay_ZF_120hpf_SOMI_legacy: (Legacy) Oregon State University Tanguay Lab 120 Hour Post-fertilization zebrafish Assay for Somite Malformation (AID 2283647)
Summary of the method: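 Dechorionated Tropical 5D wild-type zebrafish embryos, one per well from 6 hpf, statically exposed at 28C to 120 hpf in 0.64% DMSO; somite malformation scored present/absent by brightfield; trimethyltin 5 uM positive control; dead embryos not scored.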

[15] = Tanguay_ZF_120hpf_PFIN_legacy: (Legacy) Oregon State University Tanguay Lab 120 Hour Post-fertilization zebrafish Assay for Pectoral Fin Malformation (AID 2283648);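 note: each larva judged yes or no for fin defect by brightfield with dead larvae skipped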
Summary of the method: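 Tropical 5D wild-type embryos, dechorionated with pronase at 4 hpf, were placed singly in wells at 6 hpf and statically exposed until 120 hpf at 28C, sealed and dark, with 0.64% (vol/vol) final DMSO; pectoral fin malformation scored present/absent.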

[16] = Tanguay_ZF_120hpf_PIG_legacy: (Legacy) Oregon State University Tanguay Lab 120 Hour Post-fertilization zebrafish Assay for Pigmentation Malformation (AID 2283650)
Summary of the method: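 Tropical 5D wild-type zebrafish embryos, dechorionated with pronase at 4 hpf, were exposed singly from 6 hpf to 120 hpf statically at 28C in sealed, dark plates with 0.64% DMSO; pigmentation scored present/absent by brightfield microscopy, fitted against DMSO.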

[17] = Tanguay_ZF_120hpf_CIRC_legacy: (Legacy) Oregon State University Tanguay Lab 120 Hour Post-fertilization zebrafish Assay for Circulatory Malformation (AID 2283651)
Summary of the method: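 Using wild-type Tropical 5D zebrafish, we exposed dechorionated embryos from 6 to 120 hpf in embryo medium with 0.64% DMSO. Circulatory defects were scored as present or absent; 5uM trimethyltin chloride served as positive control.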

[18] = read-out: kallikrein-3 (KLK3), KLK3 (gene 354); experiment: LTEA_HepaRG_KLK3: Life Technologies and Expression Analysis (LTEA) Assay for kallikrein-3 (KLK3) using HepaRG (AID 2283652; active = hit-call score of the fitted dose curve at least 0.9, where 1 is the maximum; inactive = score below 0.9); details: mRNA level, 48 h; actives raise or lower the signal
Summary of the method: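 Differentiated human HepaRG cells in serum-free induction medium exposed 48 h in duplicate, eight-point half-log series from 100 uM in 0.5% DMSO. KLK3 mRNA by qRT-PCR, normalised to ACTB, GAPDH, POLR2A; bidirectional fit versus DMSO.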

[19] = Tanguay_ZF_120hpf_CFIN_legacy: (Legacy) Oregon State University Tanguay Lab 120 Hour Post-fertilization zebrafish Assay for Caudal Fin Malformation (AID 2283649)
Summary of the method: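 Dechorionated Tropical 5D wild-type embryos, one per well from 6 hpf, static exposure to 120 hpf at 28C in 0.64% DMSO. Caudal fin malformation scored by brightfield as present/absent; not scored in dead embryos.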

[20] = Tanguay_ZF_120hpf_MORT_legacy: (Legacy) Oregon State University Tanguay Lab 120 Hour Post-fertilization zebrafish Assay for Mortality (AID 2283633)
Summary of the method: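 Dechorionated Tropical 5D wild-type zebrafish embryos, one per well from 6 hpf, static exposure in 0.64% DMSO at 28C until 120 hpf. Mortality scored as binary by brightfield microscopy at 24 and 120 hpf.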

Measured: AC50

Sequence of Cellular tumor antigen p53 (Homo sapiens) (P04637 whole entry, looked up): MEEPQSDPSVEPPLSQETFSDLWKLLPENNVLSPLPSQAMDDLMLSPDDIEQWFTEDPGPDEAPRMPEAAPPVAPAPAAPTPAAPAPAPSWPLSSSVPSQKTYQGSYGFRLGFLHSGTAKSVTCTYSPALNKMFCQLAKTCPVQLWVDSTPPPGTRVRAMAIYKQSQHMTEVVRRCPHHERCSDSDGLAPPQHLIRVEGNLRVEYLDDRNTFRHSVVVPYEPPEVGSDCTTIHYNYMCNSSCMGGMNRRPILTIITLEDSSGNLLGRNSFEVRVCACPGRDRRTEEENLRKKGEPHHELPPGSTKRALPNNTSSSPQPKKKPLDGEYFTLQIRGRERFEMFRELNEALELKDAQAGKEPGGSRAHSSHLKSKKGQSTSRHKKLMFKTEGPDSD

COC(=O)N(OC)c1ccccc1COc1ccn(-c2ccc(Cl)cc2)n1
inactive: [2] | [4] | [6] | [7] | [8] | [9] | [10] | [11] | [12] | [13] | [14] | [15] | [16] | [17]
active: [1] 1510 nM | [3] 1900 nM | [5] 1670 nM

N#Cc1nn(-c2c(Cl)cc(C(F)(F)F)cc2Cl)c(N)c1S(=O)C(F)(F)F (stereo not drawn)
inactive: [1] | [2] | [3] | [4] | [5] | [8] | [9] | [10] | [11] | [12] | [13] | [15] | [16] | [17]
active: [6] 23.5 nM | [7] 4620 nM

C=CC1(C)OC(=O)N(c2cc(Cl)cc(Cl)c2)C1=O (stereo not drawn)
inactive: [1] | [2] | [3] | [4] | [5] | [6] | [7] | [8] | [9] | [10] | [11] | [12] | [13] | [14] | [16] | [17] | [18]

CCNc1nc(Cl)nc(NCC)n1
inactive: [1] | [2] | [3] | [4] | [5] | [6] | [7] | [8] | [9] | [10] | [11] | [12] | [13] | [14] | [15] | [19] | [17]

CO/C=C(/C(=O)OC)c1ccccc1Oc1cc(Oc2ccccc2C#N)ncn1
inactive: [1] | [2] | [3] | [4] | [5] | [6] | [7] | [8] | [9] | [10] | [11] | [12] | [13] | [14] | [15] | [19] | [16] | [17]
active: [6] 5690 nM | [12] 5470 nM

O=C(O)COc1nc(Cl)c(Cl)cc1Cl
inactive: [1] | [2] | [3] | [4] | [5] | [6] | [7] | [8] | [9] | [10] | [11] | [12] | [13] | [14] | [15] | [16] | [17]

C=CCC1=C(C)C(OC(=O)C2C(C=C(C)C)C2(C)C)CC1=O (stereo not drawn)
inactive: [1] | [2] | [3] | [4] | [5] | [6] | [7] | [8] | [9] | [10] | [11] | [12] | [13] | [14] | [15] | [16] | [17]

CCCCC(CC)COC(=O)c1ccccc1C(=O)OCC(CC)CCCC (stereo not drawn)
inactive: [1] | [2] | [3] | [4] | [5] | [6] | [7] | [8] | [9] | [10] | [11] | [13] | [14] | [15] | [16] | [17]

COc1ccc(C(c2ccc(OC)cc2)C(Cl)(Cl)Cl)cc1
inactive: [1] | [2] | [3] | [4] | [5] | [6] | [7] | [8] | [9] | [10] | [12] | [13] | [14] | [15] | [17]

CON(C)C(=O)Nc1ccc(Cl)c(Cl)c1
inactive: [1] | [2] | [3] | [4] | [5] | [6] | [7] | [8] | [9] | [10] | [11] | [12] | [13] | [14] | [15] | [16] | [17]

CNC(=O)ON=CC(C)(C)SC
inactive: [1] | [2] | [3] | [4] | [5] | [8] | [9] | [10] | [11] | [13] | [14] | [15] | [16] | [17]
active: [6] 3470 nM | [7] 2310 nM | [12] 2810 nM

Oc1ccccc1-c1ccccc1
inactive: [1] | [2] | [3] | [4] | [5] | [20] | [6] | [8] | [9] | [10] | [12] | [13] | [14] | [15] | [19] | [16] | [17]
